Gli-Sufu antag: blocks Gli-Sufu signaling in a luciferase reporter; Sufu-KO-LIGHT fibroblasts, Gli luciferase reporter luminescence; inhibition, % at 5 µM; actives 0.74% (n = 340,000); AID 588413;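 active = inhibition above about 55%, limit read from the data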
Jurkat NFkB inh: inhibitors of the PMA/ionomycin-induced NF-kB reporter in Jurkat cells | inhibition, % at 4 µM | actives 0.53% (n = 330,000) | AID 435003 | PMA/ionomycin-induced NF-kB luciferase reporter, luminescence; in the data active = inhibition above about 50%
Mdm2-MdmX inh: human Mdm2/MdmX binding inhibition; O15151+Q00987; SaOS-2 split-luciferase Mdm2/MdmX complementation, luminescence; inhibition, % at 8 µM; actives 3% (n = 330,000);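 active = inhibition of at least 50% at 8 µM in the primary screen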
Target sequence (O15151 whole entry, looked up): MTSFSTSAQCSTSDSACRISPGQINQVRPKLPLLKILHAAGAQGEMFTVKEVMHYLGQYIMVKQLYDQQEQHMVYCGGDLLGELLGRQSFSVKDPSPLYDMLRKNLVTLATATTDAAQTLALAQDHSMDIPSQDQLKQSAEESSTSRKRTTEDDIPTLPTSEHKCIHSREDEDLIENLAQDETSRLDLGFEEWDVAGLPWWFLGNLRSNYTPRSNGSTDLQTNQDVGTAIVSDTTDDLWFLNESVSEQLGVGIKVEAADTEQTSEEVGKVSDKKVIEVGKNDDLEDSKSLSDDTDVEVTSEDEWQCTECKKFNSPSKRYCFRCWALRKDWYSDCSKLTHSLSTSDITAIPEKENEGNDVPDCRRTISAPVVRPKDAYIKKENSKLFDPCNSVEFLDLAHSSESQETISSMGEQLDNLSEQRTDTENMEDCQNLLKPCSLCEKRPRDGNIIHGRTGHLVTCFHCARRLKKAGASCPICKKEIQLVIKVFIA
Target sequence (Q00987 whole entry, looked up): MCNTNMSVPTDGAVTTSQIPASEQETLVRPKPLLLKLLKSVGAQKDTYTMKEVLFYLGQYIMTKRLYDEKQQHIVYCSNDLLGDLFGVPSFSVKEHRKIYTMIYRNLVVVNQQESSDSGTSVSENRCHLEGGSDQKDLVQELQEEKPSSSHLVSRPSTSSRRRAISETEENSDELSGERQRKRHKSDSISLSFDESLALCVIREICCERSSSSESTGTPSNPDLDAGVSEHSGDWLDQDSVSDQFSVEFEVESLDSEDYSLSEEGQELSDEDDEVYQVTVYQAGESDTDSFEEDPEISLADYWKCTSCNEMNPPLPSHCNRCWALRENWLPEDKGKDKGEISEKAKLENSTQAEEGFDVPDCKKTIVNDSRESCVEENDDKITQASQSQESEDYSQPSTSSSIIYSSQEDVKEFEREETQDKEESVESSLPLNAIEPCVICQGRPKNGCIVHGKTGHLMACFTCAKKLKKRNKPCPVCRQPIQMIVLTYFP
Beta cell apopt: beta cell apoptosis inhibition; INS-1E cytokine-induced death, ATP luminescence, 48 h; percent of positive-control rescue, neutral wells zero; protection from apoptosis, % (concentration not given with the values); actives 0.8% (n = 300,000);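 active = Every replicate reaches about 75%, or at least half do and their mean reaches it too, limit read from the data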;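 also: higher means more ATP so stronger rescue from cytokine killing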
697 NFkB inh: lowers PMA/ionomycin-induced NF-kB signal in 697 B cells; 697 B-cell NF-kB luciferase reporter, 16 h; inhibition, % at 4 µM; actives 0.33% (n = 330,000); AID 435022; in the data active = inhibition above about 35%
Gli antag conf: Gli-SUFU antagonism confirmation, single concentration. AID 602428. actives 40% (n = 2,500). inhibition, % at 5 µM. shares compounds with Gli-Sufu antag. Sufu-KO-LIGHT cells, Gli luciferase reporter, luminescence;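 active = mean inhibition at 5 µM reaching about 45%, limit read from the data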
SufuKO cytotox: cytotoxic in Gli-SUFU antagonist counter-screen; shares compounds with Gli-Sufu antag; Sufu-KO-LIGHT cells cytotoxicity, ATP luminescence; cytotoxicity, % at 5 µM; actives 32% (n = 2,500);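 active = mean cytotoxicity at 5 µM above about 25%, limit read from the data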;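 also: cells exposed to compound overnight for roughly 16 to 18 hours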
Wnt3a counter: Wnt3a reporter inhibition counter-screen; shares compounds with Gli-Sufu antag; Wnt-LIGHT cells, Wnt3a-driven luciferase reporter, luminescence; inhibition, % at 6.25 µM; actives 20% (n = 2,500);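 active = mean inhibition above about 25%, limit read from the data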
Of the large screens only hits and unclear results are named; the others gave an inactive call (follow-up assays come after a bar, where shown). Shown are actives, neighbours in structure and some others; about 4% of the full set was active somewhere.

CC1=C(C(N)=O)C(c2cccnc2)n2nc(SCc3ccccc3Cl)nc2N1 (centres undefined)	Gli-Sufu antag 58 | Gli antag conf inactive | SufuKO cytotox inactive | Wnt3a counter inactive
O=C(OCCN1CCCCC1)c1c[nH]c2ccccc12	none
O=C(CCc1nc2ccccc2c(=O)[nH]1)OCc1ccc(-c2ccccc2)cc1	Gli-Sufu antag 96 | Gli antag conf inactive | SufuKO cytotox inactive | Wnt3a counter inactive
Cc1cc(/C=N/n2cnnc2)c(C)n1-c1ccc(OCc2ccccc2F)cc1	Gli-Sufu antag 60.4, Beta cell apopt 122.0 | Gli antag conf 68.0 | SufuKO cytotox 26.9 | Wnt3a counter 27.3
Cc1ccc(C2(C)NC(=O)N(CC(=O)NNC(=O)c3ccccc3F)C2=O)cc1 (centres undefined)	none
CC1(C)CC(=O)C/C(=N/NC(=O)CCCOc2ccc(Cl)cc2Cl)C1	Gli-Sufu antag 99 | Gli antag conf inactive | SufuKO cytotox inactive | Wnt3a counter inactive
O=C(N=Nc1c(O)[nH]c2ccccc12)c1ccc2c(c1)OCO2	none
CCOC(=O)C1(CC2CCCCO2)CCN(Cc2cc3ccccc3[nH]2)CC1 (centres undefined)	Gli-Sufu antag 59.4 | Gli antag conf inactive | SufuKO cytotox inactive | Wnt3a counter inactive
Cc1cc(C)n2c(SCCC(C)C)nnc2n1	Gli-Sufu antag 63 | Gli antag conf inactive | SufuKO cytotox inactive | Wnt3a counter inactive
COc1cccc(NC(=O)CN(C)C(=O)CN2C(=O)NC(C)(c3ccc4ccccc4c3)C2=O)c1 (centres undefined)	none
CC(=NCCCn1ccnc1)c1c(C)[nH]n(-c2ccc([N+](=O)[O-])cc2)c1=O	none
CCOc1ccc(N(C)C(=O)CCc2nnc3ccc(N4CCCCC4)nn23)cc1	Gli-Sufu antag 59 (no result: Beta cell apopt) | Gli antag conf inactive | SufuKO cytotox inactive | Wnt3a counter inactive
O=C(CN1C(=O)NC2(CCCC2)C1=O)N1CCN(c2ccccc2O)CC1	none
CCCCNC(=O)C1(NC(=O)Nc2ccc(C)cc2)CCCCC1	none
CC(=O)c1ccc(N2CCN(c3ccc(C(F)(F)F)cn3)CC2)cc1	none (no result: Jurkat NFkB inh, Mdm2-MdmX inh, 697 NFkB inh) | Gli antag conf 52 | SufuKO cytotox inactive | Wnt3a counter inactive
Cc1ccc(C(=O)O)cc1NC(=O)Nc1ccc2c(c1)OCO2	Gli-Sufu antag 56 | Gli antag conf inactive | SufuKO cytotox inactive | Wnt3a counter inactive
COC(=O)c1c(NC(=O)c2ccccc2N(C)S(=O)(=O)c2ccccc2)sc2c1CCCC2	none (no result: Jurkat NFkB inh, Mdm2-MdmX inh, Beta cell apopt, 697 NFkB inh)
CC(C)(C)NC(=O)c1nc2ccccc2s1	none
Cc1nc(C)c(-c2ccc(SCc3ccccc3C)nn2)s1	none
CCCn1c(SC(C)C(=O)N2CCOCC2)nc2ccc(Br)cc2c1=O (centres undefined)	none (no result: Beta cell apopt)
CCN(CC)CCNc1ccc(C)c2sc3ccc(O)cc3c(=O)c12	Gli-Sufu antag 66.8 (no result: Jurkat NFkB inh, Mdm2-MdmX inh, Beta cell apopt, 697 NFkB inh) | Gli antag conf 68.8 | SufuKO cytotox inactive | Wnt3a counter inactive
Cc1nc(Nc2ccc(F)cc2)nc(Nc2ccc(F)cc2)c1[N+](=O)[O-]	none | Gli antag conf inactive | SufuKO cytotox inactive | Wnt3a counter 42
COc1cc(C(C)=O)ccc1OCC(=O)NCC1(N2CCCCC2)CCCCC1	none
COc1cc(S(=O)(=O)NCc2ccncc2)ccc1Br	Gli-Sufu antag 67.8 | Gli antag conf 61.0 | SufuKO cytotox inactive | Wnt3a counter 30.4
CCC(=O)c1ccc(OCC(O)Cn2c(C)nc3ccccc32)cc1 (centres undefined)	none | Gli antag conf 51.9 | SufuKO cytotox inactive | Wnt3a counter inactive
O=C(NCCc1c[nH]c2ccccc12)OCCCCOC(=O)NCCc1c[nH]c2ccccc12	none
Cc1ccc(-c2c[n+](Cc3ccc(Cl)cc3)c3n2CCC3)cc1	Gli-Sufu antag 79.4, Beta cell apopt 108.6 | Gli antag conf 81.5 | SufuKO cytotox 33.3 | Wnt3a counter inactive
Cc1ccc(C(=O)Nc2cccc(N3C(=O)C4CCC(C)CC4C3=O)c2)cc1 (centres undefined)	none
COc1ccc(N(CC(=O)NC2CCCCCC2)S(=O)(=O)c2c(C)nn(C)c2C)cc1	none | Gli antag conf inactive | SufuKO cytotox inactive | Wnt3a counter inactive
CC1Cc2ccccc2N1C(=O)COC(=O)/C=C/c1ccc(F)cc1 (centres undefined)	none
Cc1cc(C)nc(N/N=C2/CCCC/C2=C\c2ccccc2)n1	Gli-Sufu antag 74, Beta cell apopt 78 | Gli antag conf inactive | SufuKO cytotox inactive | Wnt3a counter inactive
O=C(COc1ccccc1)Nc1ccc(OC(F)(F)C(F)F)c(NC(=O)COc2ccccc2)c1	Gli-Sufu antag 61 | Gli antag conf inactive | SufuKO cytotox inactive | Wnt3a counter inactive
C/C(=N\NC(=O)C1(C)CC1(Br)Br)c1ccc(NC(=O)c2ccc(C)o2)cc1 (centres undefined)	none (no result: Beta cell apopt)
O=C(Nc1cccnc1)c1sc2cccc(F)c2c1Cl	none
CC1COc2ccccc2N1C(=O)c1ccc(Cl)cc1 (centres undefined)	none
Cc1ccc(C(=O)NCC2CCCO2)cc1S(=O)(=O)N1CCCCC1 (centres undefined)	none
CCCC(C)C(=O)Nc1nc(C)c(-c2csc(Nc3ccc(Cl)cc3)n2)s1 (centres undefined)	Beta cell apopt 100 | Gli antag conf 60 | SufuKO cytotox inactive | Wnt3a counter inactive
CCN1C(=NCCc2ccccn2)N[C@@H](c2cccc(C(F)(F)F)c2)C(C(=O)OC)=C1C	none
O=C(c1cc(F)ccc1F)N1CCC(N2CCC(C(=O)N3CCCC3)CC2)CC1	Gli-Sufu antag 57 | Gli antag conf inactive | SufuKO cytotox inactive | Wnt3a counter inactive
NS(=O)(=O)c1ccc(CCN=C(NS(=O)(=O)c2cccs2)c2ccccc2)cc1	none
Cc1cc(NC(=O)c2c(Br)c(C)nn2C)no1	none (no result: Beta cell apopt) | Gli antag conf inactive | SufuKO cytotox inactive | Wnt3a counter inactive
CC(C)C(=O)N1CCN(c2ccccc2NC(=O)COc2ccccc2)CC1	none | Gli antag conf inactive | SufuKO cytotox inactive | Wnt3a counter inactive
Cc1ccccc1NC(=O)Cc1c[nH]c2ccccc12	Gli-Sufu antag 55 | Gli antag conf inactive | SufuKO cytotox inactive | Wnt3a counter inactive
CC(=O)Nc1cccc(C(=O)OCc2ccc([N+](=O)[O-])cc2)c1	Gli-Sufu antag 63 | Gli antag conf inactive | SufuKO cytotox inactive | Wnt3a counter inactive
CCOc1cc(N2CCOCC2)c(OCC)cc1NC(=O)COC(=O)c1ccc(OC)c([N+](=O)[O-])c1	none (no result: Jurkat NFkB inh, Mdm2-MdmX inh, Beta cell apopt, 697 NFkB inh)
S=C(Nc1cccnc1)NC1CCCC1	Gli-Sufu antag 59.1 | Gli antag conf inactive | SufuKO cytotox inactive | Wnt3a counter inactive
O=C(Nc1ccccc1O)c1nc(Cl)ccc1Cl	none | Gli antag conf inactive | SufuKO cytotox inactive | Wnt3a counter inactive

High-throughput results as filed in PubChem BioAssay.
